From paper PMC6925144, “A prospective compound screening contest identified broader inhibitors for Sirtuin 1” (Scientific Reports, 2019) come the findings set out here.

Structures are written as SMILES. The full ranking holds about 3,200 compounds; the median of “TSA(without NAD+) / Primary screening (TSA) / delta Tm (K)” is about -0.07, and the highest 2% start at about 0.37. Shown is part of a subset that was picked to be rich in the highest values.

The target in this assay is NAD-dependent deacetylase Sirtuin 1 (human, UniProt Q96EB6). Put plainly: primary screen, delta tm. Also noted: single well (n = 1). The following applies: 10 µM. The gist of the method: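 Thermal shift of Sirtuin 1 measured without NAD+, compound at 10 µM (n = 1); value is ΔTm, with hits defined as ΔTm > 0.45 K or < −1.5 K. Hits retested at 5, 10, 20 µM (n = 4) and counterscreened on bovine carbonic anhydrase and ABL1 SH2 domain.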
NAD-dependent deacetylase Sirtuin 1, sequence (Q96EB6 2-747 limits assumed): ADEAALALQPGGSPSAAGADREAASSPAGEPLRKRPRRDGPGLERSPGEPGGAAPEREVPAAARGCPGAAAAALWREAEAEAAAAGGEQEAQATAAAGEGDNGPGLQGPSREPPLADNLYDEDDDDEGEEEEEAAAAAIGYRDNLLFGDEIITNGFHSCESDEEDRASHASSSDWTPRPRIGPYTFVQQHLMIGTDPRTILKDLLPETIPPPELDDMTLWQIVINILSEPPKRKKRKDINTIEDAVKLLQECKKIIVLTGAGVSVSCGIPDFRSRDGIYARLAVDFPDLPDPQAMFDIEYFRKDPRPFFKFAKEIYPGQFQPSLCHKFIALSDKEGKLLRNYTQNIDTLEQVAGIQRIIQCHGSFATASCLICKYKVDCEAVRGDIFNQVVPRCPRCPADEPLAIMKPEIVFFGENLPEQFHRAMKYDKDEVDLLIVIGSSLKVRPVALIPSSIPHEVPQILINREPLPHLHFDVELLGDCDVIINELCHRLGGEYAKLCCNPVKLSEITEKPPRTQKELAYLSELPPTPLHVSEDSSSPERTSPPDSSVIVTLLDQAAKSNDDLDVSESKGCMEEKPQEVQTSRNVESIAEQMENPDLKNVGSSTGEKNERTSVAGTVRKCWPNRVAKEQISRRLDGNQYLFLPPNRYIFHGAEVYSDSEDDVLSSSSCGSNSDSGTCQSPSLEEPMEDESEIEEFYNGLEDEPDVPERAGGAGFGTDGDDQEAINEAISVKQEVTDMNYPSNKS
On to `Cc1nc2ccccc2nc1SCc1cc(=O)n2ccsc2n1`, for which the “TSA(without NAD+) / Primary screening (TSA) / delta Tm (K)” value is reported as 0.02 K.

For the compound `NC(=O)C1CCN(c2nc(CSc3ccccc3)nc3sc4c(c23)CCCC4)CC1`, the “TSA(without NAD+) / Primary screening (TSA) / delta Tm (K)” value was 1.78 K.

`Cc1sc2ncnc(N3CCC(C(N)=O)CC3)c2c1C`: the “TSA(without NAD+) / Primary screening (TSA) / delta Tm (K)” value amounted to -0.11 K.

For `CC(Nc1cccc(C(N)=O)c1)C1CN(Cc2ccccc2)CCO1` (stereo not drawn), the “TSA(without NAD+) / Primary screening (TSA) / delta Tm (K)” value is listed as -0.18 K.

Consider `NS(=O)(=O)c1ccc(C(=O)Nc2ccc3c(c2)-c2ccccc2C3)cc1`, for which the “TSA(without NAD+) / Primary screening (TSA) / delta Tm (K)” value was 0.23 K.

With `O=C(CCc1c[nH]c2ccccc12)Nc1ccc2nc[nH]c(=O)c2c1`, the “TSA(without NAD+) / Primary screening (TSA) / delta Tm (K)” value was found to be 0.26 K.

`CN(c1ccccc1)S(=O)(=O)c1cccc(C(=O)Nc2ccccc2)c1`: the “TSA(without NAD+) / Primary screening (TSA) / delta Tm (K)” value is 0.12 K.

In the case of `Cc1nc(N2CCC(C(N)=O)CC2)c2c3c(sc2n1)CCCCC3`, the “TSA(without NAD+) / Primary screening (TSA) / delta Tm (K)” value was determined as 0.78 K.

On to `C=CCOc1cccc(C2C(C(=O)c3ccco3)=C(O)C(=O)N2CCCN2CCOCC2)c1` (stereo not drawn), for which the “TSA(without NAD+) / Primary screening (TSA) / delta Tm (K)” value came to -0.08 K.

Turning to `COc1cc(/C=N/NC(=O)c2cc3c(s2)CCCC3)ccc1OCC(=O)Nc1ccc(C)cc1`, the “TSA(without NAD+) / Primary screening (TSA) / delta Tm (K)” value is reported as -0.22 K.

Consider `COc1ccc(N(C)S(=O)(=O)c2cccc(C(=O)Nc3cccc(C#N)c3)c2)cc1`, for which the “TSA(without NAD+) / Primary screening (TSA) / delta Tm (K)” value amounted to 0.22 K.

With `Cc1ccc(N(C)S(=O)(=O)c2cccc(C(=O)Nc3cccc(C#N)c3)c2)cc1`, the “TSA(without NAD+) / Primary screening (TSA) / delta Tm (K)” value came out at 0.43 K.

On to `Cc1ccc(Nc2nnc(SCC(=O)Nc3cc(C)c(C)cc3[N+](=O)[O-])s2)cc1`, for which the “TSA(without NAD+) / Primary screening (TSA) / delta Tm (K)” value is recorded as -0.03 K.

On to `CN(C)c1ccc(NC(=O)c2cccc(S(=O)(=O)N(C)c3cccc(Cl)c3)c2)cc1`, for which the “TSA(without NAD+) / Primary screening (TSA) / delta Tm (K)” value was 0.27 K.

As for `Cc1ccc(-c2nn(-c3ccccc3)cc2C(=O)Nc2cccc(S(=O)(=O)N3CCOCC3)c2)cc1`, the “TSA(without NAD+) / Primary screening (TSA) / delta Tm (K)” value is reported as 0.07 K.

Take `Cc1noc(C)c1CC(=O)OCc1cn(-c2ccccc2)nc1-c1ccc(Cl)cc1`: the “TSA(without NAD+) / Primary screening (TSA) / delta Tm (K)” value is given as 0.22 K.

In the case of `COc1cccc(C2C(C(=O)c3ccc(Cl)cc3)=C(O)C(=O)N2CCCN2CCOCC2)c1` (stereo not drawn), the “TSA(without NAD+) / Primary screening (TSA) / delta Tm (K)” value was -0.12 K.

Turning to `CC(C)Oc1ccc(C(=O)C2=C(O)C(=O)N(CCCN3CCOCC3)C2c2cccs2)cc1` (stereo not drawn), the “TSA(without NAD+) / Primary screening (TSA) / delta Tm (K)” value is -0.23 K.

In the case of `COc1ccc(N(C)S(=O)(=O)c2cccc(C(=O)Nc3ncc(C(N)=O)s3)c2)cc1`, the “TSA(without NAD+) / Primary screening (TSA) / delta Tm (K)” value was 0.06 K.

`COc1ccc(N(C)S(=O)(=O)c2cccc(C(=O)Nc3ccc(Br)cc3)c2)cc1`: the “TSA(without NAD+) / Primary screening (TSA) / delta Tm (K)” value was 0.36 K.

Regarding `Cc1nc(-c2ccc(CCNC(=O)c3ccc(NC(N)=O)cc3)s2)cs1`, the “TSA(without NAD+) / Primary screening (TSA) / delta Tm (K)” value is recorded as 0.23 K.
